Among the data in PubChem BioAssay (Tox21) are Potency and activity change, positive = activation values, retold here.

The nature of test [1]: qHTS assay to identify small molecule agonists of H2AX - cell viability counter screen (AID 1224847; calls by dose curve; note: nearly all actives have a fitted effect of over 30% in size; note: potency is the fitted concentration of half-maximal effect). An outline of the steps:
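Wild-type CHO-K1 cells (10% FBS medium) were plated overnight at 37C, exposed to compounds at 15 concentrations for 3 hr at 37C (0.76% DMSO final), and viability was read as CellTiter-Glo luminescence after 30 min at room temperature.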
In general terms: Quantitative high-throughput screening tests each substance at several concentrations.

Test [2] in a line: qHTS assay to identify small molecule agonists of the estrogen related receptor (ERR) signaling pathway from Tox21 library (AID 1224849; calls by dose curve; note: % is set by controls: 0 for no effect and ±100 for the full control effect; nearly all actives have a fitted effect of over 15% in size). Particulars: ERR reporter cell line, ONE-Glo luciferase, 18 h; at 92.4 µM (top of the series) unless noted. An outline of the steps: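 ERR reporter cell line (NTP) seeded, rested 6 h at 37 C/5% CO2, then pinned with Tox21 compounds in DMSO. After 18 h at 37 C, ONE-Glo luciferase luminescence was read following 30 min at room temperature.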

Test [3] can be described thus: qHTS RealTime-Glo MT Cell Viability Assay in HepG2 cells - 24 hour (AID 1224867). Note: nearly all actives have a fitted effect of over 50% in size. Note: potency is the fitted concentration of half-maximal effect. The procedure, abridged: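 Cell number in HepG2 cultures estimated from NanoLuc luminescence generated by metabolic reduction of a prosubstrate by living cells. The homogeneous, nonlytic format allowed repeated reads at 0, 8, 16, 24, 32 and 40 h of compound exposure.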
Test [4] is described as follows: qHTS RealTime-Glo MT Cell Viability Assay in HEK293 cells - 32 hour (AID 1224868). Note: nearly all actives have a fitted effect of over 50% in size. Note: potency is the fitted concentration of half-maximal effect. The procedure, abridged:
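Homogeneous bioluminescent viability format in HEK293 cells (600 cells/well). Following 5 h at 37 C/5% CO2, 23 nL compound was pintooled; the signal was measured repeatedly during 40 h incubation.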

Test [5] in a line: A CellTox Green Cytotoxicity Assay to monitor cytotoxicity in HEK293 cells - 0 hour (AID 1224869). For Cytotoxicity: % is set by controls: 0 for no effect and ±100 for the full control effect. Note: nearly all actives have a fitted effect of over 50% in size. Note: potency is the fitted concentration of half-maximal effect. The procedure, abridged: (§1)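 HEK293 cells premixed with CellTox Green dye were seeded at 600 cells/well and left 5 h at 37 C/5% CO2 before pin transfer of 23 nL compound in DMSO. Fluorescence from dye bound to dead-cell DNA was read during 40 h treatment.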
Test [6] can be described thus: qHTS RealTime-Glo MT Cell Viability Assay in HepG2 cells - 40 hour (AID 1224870). Note: nearly all actives have a fitted effect of over 50% in size. Note: potency is the fitted concentration of half-maximal effect. The procedure, abridged:
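HepG2 cells mixed with RealTime-Glo MT reagents (NanoLuc plus cell-permeant prosubstrate) were seeded at 600 cells/well, incubated 5 h at 37 C/5% CO2, then pinned with compounds in DMSO; nonlytic luminescence tracked viability during 40 h treatment.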

Test [7] in a line: A CellTox Green Cytotoxicity Assay to monitor cytotoxicity in HEK293 cells - 40 hour (AID 1224871). Note: nearly all actives have a fitted effect of over 45% in size. Note: potency is the fitted concentration of half-maximal effect. The procedure, abridged: as §1
Test [8] is described as follows: qHTS assay to identify small molecule antagonists of the estrogen related receptor (ERR) signaling pathway from Tox21 library (AID 1224848). The procedure, abridged:
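Screening used an ERR reporter line supplied by NTP, exposed for 18 h at 37 C to library compounds delivered in DMSO. Signal was luciferase luminescence developed with ONE-Glo at room temperature for 30 min.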

The nature of test [9]: qHTS assay to identify small molecule agonists of the hypoxia (HIF-1) signaling pathway (AID 1224846; active = well fitted activation curve with a large enough effect in the signal ratio in the repeat runs, not every such curve was filed as active; the % refers to the signal ratio; note: % is set by controls: 0 for no effect and ±100 for the full control effect). An outline of the steps: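 HRE-bla ME-180 cells (beta-lactamase reporter under hypoxia response element) were plated at 2,000 cells/well in medium with 0.5% dialyzed FBS, rested 5 hrs, then given compounds in DMSO for 17 hrs at 37C, 5% CO2. Reporter induction was read with CCF4-AM FRET substrate.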

The structures appear in SMILES notation. Unmarked numbers belong to inactive results. Records with an inconclusive call do not appear. Active and inactive are the calls of the source. Unless noted, calls come from the whole dose curve; as a rule, active = well fitted curve in the direction sought with a large enough effect in the repeat runs; inconclusive = weak or mixed curves; inactive = no such curve, though single readings can be large; an effect the other way counts as inactive or inconclusive.

For `O=C(c1ccc(F)cc1)C1CCN(CCn2c(=O)[nH]c3ccccc3c2=O)CC1`, the Potency entry in [1], in test [3], in [5], in test [6] and in test [7] was “inactive” throughout. Moreover, the activity change, positive = activation in test [2] is -25.2% [at 42.5 µM]. In addition, the Potency in test [4] is 9.52 µM (active).
For `CC(=O)N1CCN(c2ccc(OC[C@H]3CO[C@](Cn4ccnc4)(c4ccc(Cl)cc4Cl)O3)cc2)CC1`, the Potency in test [1] was 101 µM (active); in test [8], 12.2 µM (active); in test [3], 49 µM (active); in [4], 24.5 µM (active); in [6] it was 54.9 µM (active); in [7] it was 49 µM (active). For the same compound, in test [2], the activity change, positive = activation is -79.4%.
Consider `O=S1(=O)CC(Cl)(Cl)C(Cl)(Cl)C1`, for which the Potency is 25.3 µM (active) in test [1]; 15.4 µM (active) in test [8]; 6.92 µM (active) in test [3]; 6.16 µM (active) in test [6]; 1.95 µM (active) in test [7]. Also, the activity change, positive = activation in [2] is -79.8%. For the same compound, the Potency entry in test [5] is “inactive”.
In the case of `Cc1cc(O)c(C(C)(C)C)cc1Sc1cc(C(C)(C)C)c(O)cc1C`, the Potency in test [1] was 17.9 µM (active); in [8], 13.7 µM (active); in [3], 43.6 µM (active); in [4], 21.8 µM (active); in [6], 48.9 µM (active); in test [7] it was 54.8 µM (active). Besides, the activity change, positive = activation in [2] is -80.3%. Further, the Potency result in test [5] is “inactive”.
`O=C(OCC1CO1)C1CCCCC1C(=O)OCC1CO1` (configuration not stated): the Potency result in test [1], in test [3], in test [5] and in test [6] was “inactive” each time. The activity change, positive = activation in test [2] was -46.8%.
As to `CCN(CC)CCNC(=O)c1c(C)[nH]c(/C=C2\C(=O)Nc3ccc(F)cc32)c1C`, the Potency result in test [9] was “inactive”. Moreover, the Potency in test [3] was 21.3 µM (active); in [4], 10.7 µM (active); in test [6] it was 15.1 µM (active); in [7] it was 23.9 µM (active).
Take `CC/C(=C(\c1ccc(O)cc1)c1ccc(OCCN(C)C)cc1)c1ccccc1`: the Potency in test [1] is 90 µM (active); in [8], 48.7 µM (active); in test [3] it was 61.8 µM (active); in [4], 19.5 µM (active); in test [7], 43.8 µM (active). Besides, the activity change, positive = activation in test [2] is -78.4%.
For `CC(C)CCCCCCCCCCCCCCC(=O)O`, in test [1], the Potency is 1.6 µM (active). Besides, the activity change, positive = activation in [2] was -17%. In addition, the Potency result in [3], in test [5], in test [6] and in test [7] was “inactive” throughout.
For `CCCCCCCCCOC(=O)c1ccc(O)cc1`, the results for the Potency in test [1], in test [4] and in [7] were 99.3 µM (active), 38.3 µM (active) and 38.3 µM (active), respectively. In test [2], the activity change, positive = activation is -33.4%. Also, the Potency result in [5] and in test [6] was “inactive” each time.
In the case of `CC1=C(C(=O)OC(C)C)C(c2cccc([N+](=O)[O-])c2)C(C(=O)OC2CN(C(c3ccccc3)c3ccccc3)C2)=C(N)N1` (configuration not stated), the Potency in [1] is 55.2 µM (active); in [8], 26.6 µM (active); in test [3] it was 21.3 µM (active); in test [6] it was 23.9 µM (active). In addition, the activity change, positive = activation in [2] is -68.1% [at 42.5 µM]. Moreover, the Potency result in test [7] was “inactive”.
For `Nc1ccc(N)c2ccccc12`, the Potency was 101 µM (active) in test [1] and 27.3 µM (active) in test [8]. For the same compound, the Potency entry in test [5] was “inactive”.
With `Cc1cc(O)c2ccccc2c1O`, the Potency in test [1] is 5.52 µM (active); in [8] it was 13.3 µM (active); in test [3], 13.4 µM (active); in [4], 8.49 µM (active); in [6] it was 13.4 µM (active); in test [7] it was 9.52 µM (active). Besides, in [2], the activity change, positive = activation is -47.1% [at 42.5 µM]. For the same compound, the Potency result in [5] was “inactive”.
`COc1ccc(-c2ccc3cc(C(=O)O)ccc3c2)cc1C12CC3CC(CC(C3)C1)C2`: the Potency entry in test [1], in [5] and in test [7] was “inactive” in each case. The activity change, positive = activation in test [2] is -10.4% [at 42.5 µM]. Also, the Potency in test [4] is 5.35 µM (active).
In the case of `Oc1ccc(C2(c3ccc(O)cc3)CC3CC2C2CCCC32)cc1` (configuration not stated), the figures for the Potency in test [1], in test [8] and in test [4] were 86.2 µM (active), 58.7 µM (active) and 41.9 µM (active), respectively. Further, the activity change, positive = activation in test [2] is -75.2%. For the same compound, the Potency entry in test [3], in test [5] and in [6] was “inactive” throughout.
For the compound `CCCCCCCCCCn1cc[n+](CCCCCCCCCC)c1C`, the Potency in test [1] was 10.1 µM (active); in [8] it was 2.17 µM (active); in test [3], 19.5 µM (active); in test [4], 1.38 µM (active); in [6], 19.5 µM (active); in test [7], 19.5 µM (active). For the same compound, the activity change, positive = activation in [2] is -74.4%. Besides, the Potency result in test [5] is “inactive”.
In the case of `CCCCCCCCCCCCCCCC(=O)OC[C@H](O)[C@H]1OC(=O)C(O)=C1O`, the Potency entry in test [1], in test [3], in test [4], in [5] and in test [6] was “inactive” throughout. Besides, in [2], the activity change, positive = activation is -29.6%.
As to `Nc1cc(C(F)(F)F)ccc1S`, the Potency entry in test [1], in test [3], in [4], in [5], in test [6] and in test [7] was “inactive” throughout. Besides, in [2], the activity change, positive = activation was -31.1% [at 42.5 µM].
Consider `CC(C)c1ccc2c(c1)CC[C@H]1[C@](C)(CN)CCC[C@]21C`, for which the Potency in [1] is 89.8 µM (active); in test [8], 68.6 µM (active); in [3], 13.8 µM (active); in [4], 11 µM (active); in test [6], 11 µM (active); in test [7] it was 19.5 µM (active). Besides, the activity change, positive = activation in test [2] was -75.7%.
As to `OCCN(CCO)c1nc(N2CCCCC2)c2nc(N(CCO)CCO)nc(N3CCCCC3)c2n1`, the Potency entry in [1], in [3] and in test [6] was “inactive” throughout. Further, the results for the Potency in [8], in [4] and in test [5] were 13.3 µM (active), 26.8 µM (active) and 21.3 µM (active), respectively. For the same compound, the activity change, positive = activation in test [2] was -56% [at 42.5 µM].
With `N=C1C=CC(=C(c2ccc(N)cc2)c2ccc(N)cc2)C=C1`, the Potency in test [1] was 28.4 µM (active); in test [8], 2.17 µM (active); in [3], 24.5 µM (active); in [4], 2.19 µM (active); in [6], 38.9 µM (active). The activity change, positive = activation in test [2] was -66.1%. The Potency entry in test [5] and in [7] was “inactive” throughout.
On to `CCC(Cl)C(Cl)C(Cl)CC(Cl)C(Cl)C(C)Cl` (configuration not stated), for which the Potency entry in [9], in [3], in test [4], in [5], in [6] and in test [7] was “inactive” each time.
For the compound `O=C(N/N=C/c1ccccc1O)c1ccncc1`, the Potency entry in test [1], in test [3], in [5], in test [6] and in test [7] was “inactive” each time. Further, in [8], the Potency was 11.9 µM (active). Further, the activity change, positive = activation in [2] is -42.8% [at 42.5 µM].
